A selection: hits, their analogues and other compounds. The true share with any hit is near 5.9%.
AHR activator = activators of human aryl hydrocarbon receptor; P35869; AHR-responsive luciferase reporter cells, luminescence; activation, % at 5 µM; 2.5% of 320,000 active; AID 2796; in the data active = activation above about 47%;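 note: 0% = vehicle wells and 100% = reference agonist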
HSF-1 act = increases HSF-1 driven luciferase reporter signal; NIH3T3-HGL HSF-1 luciferase reporter, MG132, 8 h; 100% = twice DMSO control signal; activation, % at 9 µM; 1.7% of 300,000 active; AID 504408;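 active = mean replicate activation of at least 50% with a set share of replicates each reaching 50%; inconclusive = only one of those two conditions met; inactive = mean below 50% and too few replicates reaching it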;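 note: 0% = median of the neutral control wells and 100% = twice that signal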
NR0B1 inh = NR0B1 (DAX1) inhibition; P51843; HEK293 Gal4-DAX1 luciferase reporter, luminescence; inhibition, % at 6.75 µM; 0.99% of 340,000 active;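 active = inhibition above the mean over all tested compounds plus 3 SD, cut at about 4.2% in these data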;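 note: 0% = DAX1-transfected cells with DMSO and 100% = empty-vector control cells with DMSO; inhibition shows as a rise in luminescence from relieved DAX1 repression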
Target sequence (P51843 207-470 limits assumed): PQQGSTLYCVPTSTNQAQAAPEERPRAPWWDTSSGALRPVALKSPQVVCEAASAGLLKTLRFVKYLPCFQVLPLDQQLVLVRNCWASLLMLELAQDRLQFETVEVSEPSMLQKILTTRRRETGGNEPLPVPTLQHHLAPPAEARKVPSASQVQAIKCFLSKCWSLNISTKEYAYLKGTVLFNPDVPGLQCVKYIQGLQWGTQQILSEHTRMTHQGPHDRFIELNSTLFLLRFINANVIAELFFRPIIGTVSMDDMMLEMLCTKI
HSF1 inh = HSF1 inhibition. NIH3T3-HGL HSE-luciferase, MG132-induced, luminescence 8 h; active compounds read low. 0.77% of 300,000 active. AID 2098. activity change, negative = inhibition, % at 7.5 µM (by protocol);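 active = more than half of replicate wells show activity change below -50%, luminescence cut by over half; inconclusive = some wells, but at most half, below -50%; inactive = no replicate well below -50%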;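 note: luciferase reports HSF-1 transcriptional activity via heat shock element; 0% = median of DMSO wells and -100% = zero luminescence signal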
GAA850 FXN act = increases GAA850 frataxin promoter reporter activity. AID 540364. activation, % at 6 µM. HEK293 lucGAA850 FXN promoter luciferase reporter, 24 h; percent of 10 µM SAHA response. 0.56% of 360,000 active;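 active = activation above the average of all compounds screened plus 3 SD, cutoff fixed separately per campaign, cut at about 7.5% in these data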;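 note: 0% = DMSO wells and 100% = 10 µM SAHA wells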
HSP90 inh = inhibitors of HSP90 luciferase refolding in rabbit reticulocyte lysate; luciferase refolding luminescence, 3 h; inhibition, % at 5.6 µM; 0.91% of 290,000 active;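 active = inhibition above the screen-wide mean plus 3 SD, computed separately per campaign, cut at about 16% in these data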;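 note: 0% = DMSO wells and 100% = 60 µM geldanamycin wells; inhibitors lower the luminescence because luciferase stays unfolded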
* = called active by the depositor; ? = inconclusive; . = not tested or not shown.

SMILES	AHR activator	HSF-1 act	NR0B1 inh	HSF1 inh	GAA850 FXN act	HSP90 inh
CC(C)n1nnnc1SCC(=O)Nc1ccc2c(c1)OCO2	56.0*	20.8	2.1	14.1	-0.6	-0.1
O=C(NCCO)C(=O)Nc1cc2c3c(c1)CC(=O)N3CCC2	-0.3	3.5	1.1	-3.0	1.1	3.5
COc1ccc(OC)c(CCNC(=O)CC2Oc3ccccc3NC2=O)c1 (stereo unspecified)	52.3*	1.3	1.6	9.0	0.1	2.7
CC(C)c1ccc(N=C2N=C(N)c3ccccc32)cc1	47.8*	18.5	2.4	11.8	5.4	-6.7
COc1ccc(CNC(=O)CCc2nc(-c3ccccc3F)no2)c(OC)c1	49.0*	0.5	1.8	2.6	0.1	0.5
CCc1ccc2c(c1)C(c1ccc([N+](=O)[O-])cc1)=NNC(c1ccc(F)cc1)=N2	2.5	59.1*	1.3	42.1	2.7	1.3
COC(=O)[C@H](CCSC)NC(=O)Nc1cccc(C)c1C	-1.0	96.1*	-0.4	40.4	-0.2	-3.2
O=c1[nH]c(CSc2nc3ccccc3s2)nc2cc(Cl)ccc12	53.3*	29.0	.	2.5	.	9.9
CC(NCc1cccs1)c1ccccc1 (stereo unspecified)	-1.8	9.8	0.5	-3.8	3.0	0.8
COc1cccc(-c2ccc3c(c2)O[C@H](CN(C)C(=O)c2ccccc2F)[C@H](C)CN([C@H](C)CO)S3(=O)=O)c1	.	.	1.3	.	-1.5	.
Cc1ccc(-c2cnc(SCCNC(=O)c3ccco3)[nH]2)cc1	61.0*	24.4	-0.1	24.5	-0.2	.
COc1cccc(CNc2nc3cc(-c4ccccc4C)sc3c(=O)n2C)c1OC	.	.	.	.	1.4	.
CC(=O)Nc1c(N)c2ccccc2oc1=O	1.0	-5.6	0.7	-3.1	1.1	0.9
CC(CNC(=O)CN1C(=O)NC2(CCCCC2)C1=O)c1ccccc1 (stereo unspecified)	-1.0	.	-0.3	.	1.7	.
Cc1cccc(CN2CCN(C(=S)Nc3ccccc3)CC2)c1	-0.8	33.7	10.9*	3.3	0.7	-0.8
CCCc1[nH]nc2c1C(c1ccc(OC)cc1OC)C(C#N)=C(N)O2 (stereo unspecified)	3.0	63.0*	0.0	23.5	-0.9	0.5
Cn1ccnc1SCC(=O)n1c2c(c3ccccc31)CCCC2	72.2*	6.3	-0.1	-1.2	1.2	5.3
C/C(=N/NC(=O)c1ccoc1C)C12CC3CC(CC(C3)C1)C2	9.3	59.3*	1.2	36.4	2.7	2.4
CCOc1ccc(NS(=O)(=O)c2ccc3c(c2)N(C(C)=O)CCS3)cc1	6.5	20.4	-0.2	-3.1	-1.9	1.7
COc1ccc(C(c2c(NC(=O)c3ccccc3)sc(C)c2C)N2CCN(CCO)CC2)cc1 (stereo unspecified)	4.1	45.8	0.2	15.5	-1.2	-0.7
CC1CCN(C(=O)Cn2nnc(-c3cccs3)n2)CC1	12.9	23.5	6.0*	21.1	4.6	-1.4
Cc1cc(C)c2nc(/N=C(\N)NC(=O)Nc3ccccc3)nc(C)c2c1	70.3*	-13.8	-0.7	-15.1	0.8	4.0
CCOc1ccc(/C=C2/SC(=O)NC2=S)cc1	2.9	6.8	3.9	4.4	3.0	-2.6
O=C(CN1C(=O)NC2(CCCCCCC2)C1=O)Nc1ccc(Br)cc1Br	-0.7	.	-0.2	.	1.2	.
Cc1ccc(N(C)S(=O)(=O)c2cccc(C(=O)NCC(c3ccco3)N3CCCC3)c2)cc1 (stereo unspecified)	1.2	.	1.1	.	1.1	.
SMILES	AHR activator	HSF-1 act	NR0B1 inh	HSF1 inh	GAA850 FXN act	HSP90 inh
CCCCN(C)C(=O)c1sc(=O)n(Cc2ccc(Cl)c(Cl)c2)c1C	.	.	.	.	-1.4	.
COCCCNC(=O)c1c[nH]c2ccc(S(=O)(=O)N3CCc4ccccc43)cc2c1=O	8.6	51.0*	1.6	23.2	0.2	1.0
CC(C)NC(=O)CC(=O)N/N=C/c1ccc(Br)cc1	53.1*	-11.0	-1.2	-2.5	-1.2	-2.9
Cc1ccc(/C=N\NC(=O)C2COc3cc4ccccc4cc3O2)o1 (stereo unspecified)	14.2	8.0	0.3	1.3	3.1	0.7
CCc1nc(SCCO)c2oc3ccccc3c2n1	10.8	-11.4	0.6	-7.2	2.9	0.6
COC(=O)Nc1cc(C(=O)c2ccc(Cl)cc2Cl)c[nH]1	3.2	8.5	1.3	0.1	0.5	-0.4
COc1ccc(NC(=O)c2ccc3c(c2)OCO3)cc1[N+](=O)[O-]	6.1	24.1	-0.8	7.1	2.5	-4.7
Cc1cc(C)c(CN2CCN(CCCn3cnc(C(=O)Nc4ccc(C)c(C)c4)n3)CC2)c(C)c1	.	.	-0.9	.	0.2	.
CC(C)(C)c1ccc(-c2n[nH]c(=S)n2/N=C/c2ccncc2)cc1	74.5*	2.2	-0.1	15.9	2.2	0.3
O=C(NC(=S)NN1CCOCC1)c1cc(Br)ccc1Cl	-0.9	.	0.3	.	0.3	.
COC(=O)C1(C(=O)OC)C2C(=O)C3C(C21)C3(C(=O)OC(C)(C)C)C(=O)OC(C)(C)C (stereo unspecified)	.	.	0.8	.	0.7	.
CCNC(=O)C1(C)CCCN(C(=O)c2csc3ccccc23)C1 (stereo unspecified)	.	.	.	.	0.6	.
O=C(COC(=O)c1ncc(Cl)c(Cl)c1Cl)Nc1ccc(Cl)cn1	66.4*	8.4	0.4	-3.5	0.4	.
Cn1c(C(=O)N2CCc3ccccc3C2)cc2oc3ccccc3c21	2.4	65.9*	-1.5	41.5	1.8	-3.3
C[C@H](CO)N1C[C@H](C)[C@@H](CN(C)C(=O)Nc2ccccc2)Oc2c(NC(=O)NC3CCCCC3)cccc2C1=O	1.3	.	-0.4	.	-1.7	.
c1coc(-c2nnc3sc(-c4cccs4)nn23)c1	54.7*	.	1.5	.	5.0	-2.3
O=C(Nc1nc2c(ccc3ccccc32)s1)c1ccco1	66.1*	29.9	0.9	20.2	6.8	3.9
COc1cc(C#Cc2c(-c3cncn3C)n(C)c3ccc(-c4cnc(N5CCOCC5)nc4)cc23)cc(OC)c1	18.4	.	2.2	.	5.4	.
Cc1nc(-c2cccc(NC(=O)c3ccc(-n4nccc4C)cc3)c2)cs1	2.2	.	-1.8	.	-1.1	.
CCn1c2ccccc2c2cc(NC(=O)CSc3nnc(-c4ccc(OC)cc4)n3N)ccc21	48.5*	45.8	-0.2	20.3	-0.6	1.4
O=C(Nc1ccc(Cl)cn1)c1ccc([N+](=O)[O-])o1	.	140.4*	-1.6	96.5	4.1	-3.7
Cc1cccc(N(CC(O)CN2CCCC2)S(=O)(=O)c2ccccc2)c1 (stereo unspecified)	0.5	-9.9	2.8	-1.5	-1.8	-3.4
Cc1cccc(C)c1NCc1nnc(SCC(=O)Nc2nc(-c3ccccc3)cs2)n1-c1ccccc1	4.0	59.9*	-0.4	24.4	1.3	-2.3
COc1cc(SC)ccc1C(=O)Nc1nccs1	52.4*	56.8*	-0.7	17.3	3.5	15.8

Screening results: PubChem BioAssay, several laboratories
